From PubChem BioAssay
Compounds with a hit are over-represented: about 21% of the library has one in this group of screens.
ClpP mod – qHTS Assay for Activators of ClpP | ATP-dependent Clp protease proteolytic subunit (Bacillus subtilis (strain 168)), P80244 | purified B. subtilis ClpP, FRET peptide cleavage, 20 min | Potency, µM (titrated, usually from 57.5 µM), for the others: at the top dose activity change, negative = active | 340,000 tested, 1.9% active | AID 651965, 2013; active = well fitted falling curve with a large enough effect; inconclusive = small, poorly fitted or top-dose-only effect; inactive = no such curve, though single readings can be large or run the other way; note: potency is the fitted concentration of half-maximal effect; the source files actives as falling curves though it sought activators and does not explain the sign; nearly all actives have a fitted effect of over 65% in size
Target sequence (P80244 whole entry, looked up): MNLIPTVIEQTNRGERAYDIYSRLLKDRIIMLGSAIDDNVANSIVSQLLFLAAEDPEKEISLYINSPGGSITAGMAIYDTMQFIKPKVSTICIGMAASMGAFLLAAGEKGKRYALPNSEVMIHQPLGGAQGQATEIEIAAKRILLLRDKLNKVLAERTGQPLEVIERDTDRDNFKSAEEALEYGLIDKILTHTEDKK
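Purified B. subtilis ClpP, 10 microg/mL final in Tris/HCl pH8 with KCl, BSA, glycerol and Tween-20, cleaved an Abz/nitrotyrosine-quenched decapeptide. Fluorescence (ex 320, em 430) was read at 0 and 20 min at room temperature. Delta was normalized to 5.8 microM ADEP and DMSO/no-enzyme controls.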
D3 antag – D3 dopamine receptor (human) antagonism | P35462 | D3R cells, DiscoveRx beta-arrestin luminescence, antagonist mode; stronger effect = lower value | max response, negative = inhibition, % | 360,000 tested, 2.5% active | AID 652054; in the data active = max response below about -50%; inconclusive = no clear call, values can overlap the other calls; note: % is set by controls: 0 for no effect and ±100 for the full control effect
Target sequence (P35462 whole entry, looked up): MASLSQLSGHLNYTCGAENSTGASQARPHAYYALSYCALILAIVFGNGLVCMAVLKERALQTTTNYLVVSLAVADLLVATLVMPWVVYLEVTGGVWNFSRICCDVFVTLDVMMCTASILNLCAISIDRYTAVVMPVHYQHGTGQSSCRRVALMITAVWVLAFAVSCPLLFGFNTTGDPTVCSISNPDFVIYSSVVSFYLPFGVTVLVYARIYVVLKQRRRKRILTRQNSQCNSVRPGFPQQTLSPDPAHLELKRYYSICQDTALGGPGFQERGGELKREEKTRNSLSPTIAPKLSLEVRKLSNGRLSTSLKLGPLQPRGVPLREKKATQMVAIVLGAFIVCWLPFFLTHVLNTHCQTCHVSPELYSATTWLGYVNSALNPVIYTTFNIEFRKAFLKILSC
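Cells plated overnight at 1500 cells/well, then exposed to library compounds with dopamine controls for 90 minutes at 37 degrees C. DiscoveRx reagent added for 30–60 minutes at room temperature; luminescence read, quantitative HTS format.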
DRD3 agonist – activates the human D3 dopamine receptor; P35462; D3R DiscoveRx beta-arrestin cells, luminescence, 90 min; max activation, %; 410,000 tested, 0.58% active; in the data active = max activation above about 30%; note: 0% is about no effect
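Agonist mode: compounds and dopamine controls were applied to plated cells for 90 min at 37 degrees C after an overnight attachment at 1500 cells/well. Luminescent read-out followed 30 - 60 minutes at room temperature with DiscoveRx detection reagent.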
TDP1 cell CPT – growth inhibition of DT40 Tdp1-/-;hTDP1 cells with camptothecin (screen for TDP1 inhibitors). chicken DT40 Tdp1-/-;hTDP1 cells + 20 nM CPT, ATP luminescence, 48 h. Potency, µM (titrated, usually from 46.2 µM), without a hit: at the top dose activity change, negative = growth inhibition, usual class: inhibitors. 420,000 tested, 12% active. AID 686979; note: potency is the fitted concentration of half-maximal effect; % is set by controls: 0 for no effect and ±100 for the full control effect; nearly all actives have a fitted effect of over 55% in size
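Chicken DT40 Tdp1-/- cells complemented with human TDP1, 400 cells/well, exposed to compounds plus 20 nM camptothecin for at least 48 h at 37 C; viability read as ATP content by CellTiter-Glo luminescence.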
DT40 TDP1 no CPT – qHTS for Inhibitors of human tyrosyl-DNA phosphodiesterase 1 (TDP1): qHTS in cells in absence of CPT. DT40 Tdp1-/- hTDP1 cells, no CPT, ATP luminescence, 48 h. Potency, µM (series often up to 46.2 µM), inactives show top-dose activity change, negative = growth inhibition, usual class: inhibitors. 420,000 tested, 15% active. AID 686978, 2013; note: potency is the fitted concentration of half-maximal effect; % is set by controls: 0 for no effect and ±100 for the full control effect; nearly all actives have a fitted effect of over 55% in size
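Chicken DT40 Tdp1-/- cells stably complemented with human TDP1 were seeded at 400 cells/well with DMSO in place of 20 nM camptothecin. After compound pinning, cells grew at least 48 hr at 37 °C; viability read by CellTiter-Glo luminescence.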
IL-1B inflam inh – inhibitors of inflammasome signaling (IL-1 beta secretion). THP-1 LPS/ATP IL-1B secretion, AlphaLISA, 16 h; stronger effect = lower value. activity change, % at 57.5 µM. 360,000 tested, 4.7% active; in the data active = activity change below about -50%; inconclusive = mostly about -30% to -49%; note: % is set by controls: 0 for no effect and ±100 for the full control effect
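Secreted IL-1B measured by AlphaLISA bead assay after 16 h compound exposure of THP-1 cells; compounds (final up to 57.5 uM) added 1 h before LPS (250 ng/mL) and ATP (1.25 mM) stimulation; lower signal means less secretion.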
* = called active by the depositor; u = inconclusive; x = not tested or not shown; [ ] = remark or other dose. Unless noted, calls come from the whole dose curve; as a rule, active = well fitted inhibition curve with a large enough effect; inconclusive = small, poorly fitted or top-dose-only effect; inactive = flat fitted curve, though single readings scatter.

SMILES	ClpP mod	D3 antag	DRD3 agonist	TDP1 cell CPT	DT40 TDP1 no CPT	IL-1B inflam inh
CC(=O)c1cccc(NC(=O)CCc2nnc3ccc(NCc4ccc5c(c4)OCO5)nn23)c1	-2%	8	-2	-20%	13%	112
Cc1ccccc1N1C(=O)C2C3C=CC(C2C1=O)N(C)C3=O (stereo not drawn)	-1%	8	14	3%	-2%	17
Cc1[nH]c2ccccc2c1-c1nc2ccccc2[nH]c1=O	x	-12	0	1%	-27%	14
Cc1cccc(/C=N/NC(=O)c2cccc(Cl)c2)n1	x	u	0	u	16µM*	-21
CCOc1cc(CNCc2ccccc2)ccc1OCc1ccc(Cl)cc1	x	7	-11	23µM*	5.8µM*	-94*
CCCCn1c(SCC(=O)Nc2ccc(F)cc2)nc2c(sc3ccccc32)c1=O	-6%	x	6	-15%	-20%	x
CN(Cc1nc2ccccc2n1C)S(=O)(=O)c1ccc(Cl)cc1	-3%	-22	-9	u	26µM*	-18
N/C(=N\OC(=O)CSc1ccccc1)c1ccccn1	-2%	5	1	1%	21%	u
COc1ccc2oc(C(=O)OCC(=O)N3CCCC(C)C3)c(C)c2c1 (stereo not drawn)	14µM*	6	11	-15%	-4%	-2
CCOC(=O)c1c(NC(=O)CCN2CCOCC2)sc2c1CC(C)(C)OC2	-11%	11	3	3%	u	0
Cc1cccc(C)c1NC(=O)C(C)NCc1cccs1 (stereo not drawn)	1%	24	0	-21%	-25%	6
C/C(=N\N1C(=O)c2ccccc2NC1c1ccco1)c1ccccc1O (stereo not drawn)	-2%	19	4	-87%	12µM*	69
COc1cc(C)c(Br)cc1S(=O)(=O)NCc1cccs1	-1%	-7	-2	1%	-3%	4
COc1cccc(C2C(C(=O)Nc3ccccc3)=C(C)N=c3s/c(=C/c4ccc(OCC(=O)O)cc4)c(=O)n32)c1 (stereo not drawn)	-1%	-21	0	5%	-19%	1
CCCCc1nc2ccccc2n2c(-c3ccc(C)cc3)c3c(=O)n(C)c(=O)n(C)c3c12	-14%	x	-14	u	12µM*	x
O=C(c1csnn1)N1CCC[C@@]2(CCN(C(c3ccccc3)c3ccccc3)C2)C1	x	x	x	u	18µM*	x
CCCCNC(=O)CCc1c(C)nc2nc(-c3cc(OC)cc(OC)c3)nn2c1C	0%	-3	11	-19%	u	-8
Cc1cc[n+](CC[n+]2ccc(C)cc2)cc1	-3%	-10	6	-2%	-9%	39
COc1ccccc1OCC(=O)c1[nH]c(C)c(C(C)=O)c1C	-1%	32	1	15µM*	12µM*	-10
Cc1ccc(S(=O)(=O)N(C)C)cc1NC(=O)COC(=O)CCC1CCCCC1	x	-6	-1	-22%	-29%	18
COc1ccc(CCNC(=O)C(C)n2c(=O)cc(C(F)(F)F)c3c(C)nn(C)c32)cc1OC (stereo not drawn)	-7%	x	-9	u	u	x
CCc1nc2c(OCCc3cccc(OC)c3)cccn2c1N(C)C(=O)c1ccc(OC)cc1	-4%	-4	7	u	u	-29
O=C1CCCC2=C1C(c1cccs1)n1ncnc1N2 (stereo not drawn)	0%	10	-2	-2%	-5%	17
COc1ccc(S(=O)(=O)N2CCC(Nc3ccccc3Cl)CC2)cc1	1%	2	0	-21%	-13%	0
Cc1ccc(C(=O)Nc2cccc(-c3nc(CNC(=O)c4cccc(N(C)C)c4)c(C)o3)c2)s1	x	x	x	4%[9.04 µM]	16µM*	x
SMILES	ClpP mod	D3 antag	DRD3 agonist	TDP1 cell CPT	DT40 TDP1 no CPT	IL-1B inflam inh
O=C(CSc1nc(-c2ccc(Cl)cc2)cs1)Nc1cccc([N+](=O)[O-])c1	-1%	-6	2	u	16µM*	-12
Cc1cc(C(=O)N2CCN(c3ncccc3C#N)CC2)no1	-2%	10	-4	6%	-5%	-20
O=C(/C=C/c1ccc2c(c1)OCCO2)c1ccccc1	-2%	6	-5	u	16µM*	u
Cc1ccc(N2C(=O)c3[nH]nc(-c4ccc(Cl)cc4)c3C2c2ccc(F)cc2)cc1 (stereo not drawn)	-2%	x	5	15µM*	21µM*	x
COc1ccc(S(=O)(=O)N2CCCN(CC(=O)Nc3ccccc3F)CC2)cc1	x	-26	-18	-28%	u	-4
COc1ccc2cc3cc(C(=O)Nc4ccccc4N4CCN(C)CC4)oc3nc2c1	-8%	u	2	4.6µM*	4.6µM*	-96*
Cc1cc(/C=N/NC(=O)c2ccc(O)cc2)c(C)n1CC(C)C	-9%	0	-4	u	-22%	-53*
C=CCNc1nc2ccccc2c(=O)[nH]1	x	3	-4	u	21µM*	31
CCCCNc1oc(-c2ccc(COc3ccccc3C)o2)nc1C#N	4%	x	2	u	u	x
Cc1ccc(NC(=O)Nc2ccc(Cl)cc2)c(Br)c1	0%	8	0	u	23µM*	-21
COc1ccc(N2CCN(C(=O)c3ccc(NS(=O)(=O)c4cccs4)cc3)CC2)cc1	x	19	3	u	13µM*	4
C=CCNC(=O)C1CC2Cn3c(nc4cc5ccccc5cc43)C2N1C (stereo not drawn)	-20%	-8	17	11%	0%	44
CC(=O)Oc1ccc(N(C(C)=O)S(=O)(=O)c2ccccc2)c2ccccc12	-2%	5	2	21µM*	u	122
N#Cc1cccc(Nc2ncnc3c2cnn3-c2cccc(Cl)c2)c1	-7%	x	2	u	23µM*	x
COc1ccc(S(=O)(=O)N(CCc2ccccc2)CC(=O)Nc2cc(C)cc(C)c2)cc1OC	-1%	x	-10	u	u	x
COc1ccc(CCNC(=O)c2cn(C)c3ccc(S(=O)(=O)N4CCOCC4)cc3c2=O)cc1OC	0%	1	-4	u	-11%	u
Cc1ccc(C)c(NC(=O)Cn2cc(S(=O)(=O)Cc3cccc(Cl)c3)c3ccccc32)c1	-1%	x	7	16µM*	u	x
